Data: PubChem BioAssay (NCI)
Several values for one entry are separate records, joined by “and”; a condition that tells them apart may be missing. Equal values may be shown once. About 83,000 compounds went through this panel and 20% of them were active in at least one assay; those are over-represented in the sample as a whole.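 For each line, cells grew in 96-well plates with the test compound present at a single concentration for 48 hours.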 Activity calls are given as the source filed them.

The molecules below were run on MOLT-4 leukemia (assay: NCI-60 one-dose screen, 48 h (100 = growth as untreated, 0 = no growth, -100 = all killed)). Conditions: 0.25 µM.
Protocol: Growth inhibition of the MOLT-4 human tumor cell line is measured as a screen for anti-cancer activity. Cells are grown in 96 well plates and exposed to the test compound for 48 hours. Compounds are tested at a single concentration, which is 10^-5 M for most compounds. The reported endpoint is percent growth (GI% or GIPRCNT), where numbers from 0 - 100% represent growth inhibition, and numbers from -100% - 0 represent cell death. For example, a value of 40 represents 60% growth inhibition. A value of 0 means no net growth occurred over the course of the experiment. A value of -40 indicates 40% of cells at the beginning of the experiment died by the end of the experiment. A value of -100 means all cells are dead at the end of the experiment.
NCI-60 Human Tumor Cell Lines Screen was performed using the standard one-dose NCI protocol, which is described in more detail at https://dtp.cancer.gov/discovery_development/nci-60/default.htm.
Compounds with GIPRCNT values below 10 were considered active. Activity score was based on GIPRCNT using the following formula: […]
Score is 0 for GIPRCNT values of 100 or above, 50 for GIPRCNT values of 0, and 100 for GIPRCNT values of -100.
In the case of `CCCCCCCCCCCCCCCc1ccc(Cl)c(O)c1Cl` (tested in a mixture with another compound), the growth was 4.89% (active).

Same assay, conditions: 1 µM
`CNC(=O)c1cc(Oc2ccc(CC(=O)Nc3cc(C(C)(C)C)nn3C)cc2)ccn1` was tested, and the growth was 78% (inactive).

Same assay, conditions: 10 µM
`O=C(O)c1sccc1O` was tested, and the growth was 46.1% (inactive). With `CCCCCCCCCCCCCCCc1ccc(Cl)c(O)c1Cl` (tested in a mixture with another compound) the growth was 104% (inactive). In the case of `COc1ccc(Cl)cc1C(=O)NCCc1ccc(S(=O)(=O)NC(=O)NC2CCCCC2)cc1`, the growth was 113% (inactive) and 98.6% (inactive). With `CNC(=O)c1cc(Oc2ccc(CC(=O)Nc3cc(C(C)(C)C)nn3C)cc2)ccn1` the growth was -64.3% (active). `CCc1ccccc1-n1c(N)c(C#N)c(-c2ccc(OC)c(OC)c2)c(C#N)c1=O` was tested, and the growth was 95.7% (inactive). In the case of `CC(C)(C)c1cc(NC(=O)Cc2ccc(-c3cnc4cc(-c5cnn(CCN6CCOCC6)c5)ccc4n3)cc2)no1`, the growth was 13.8% (inactive). For `CC1(C)OB(c2ccc(Cn3cc(F)c(=O)[nH]c3=O)cc2)OC1(C)C`, the growth was 99.3% (inactive).

Same assay, conditions: 10 µM unless noted
`CC(=O)C(/C=N/C(N)=O)=C(/C)O` was tested, and the growth was 111% (inactive). With `COc1ccc(-c2ncnc3c2ncn3C/C=C/CCl)cc1` the growth was 48.9% (inactive). `COc1ccccc1NC(=O)OCC#CCOC(=O)Nc1ccccc1OC` was tested, and the growth was 72.4% (inactive). For `Cc1n[nH]c(=O)n(/N=C\c2c[nH]c3ccccc23)c1=O`, the growth was 91.6% (inactive). `COc1cc2c(c(OC)c1OC)-c1ccc(OC)c(=O)cc1[C@@H](NC(C)=O)CC2` was tested, and the growth was 7.82% (active) and 6.6% (active) and 6.73% (active). With `CN(C)c1ccc2nc3ccc(=[N+](C)C)cc-3sc2c1` the growth was 24.4% (inactive) and 21.7% (inactive) and 32.9% (inactive). For `Nc1ccc2ccc(N)cc2c1`, the growth was 76.8% (inactive). With `CCOc1ccc(Nc2c3ccccc3nc3ccccc23)cc1` the growth was 89.9% (inactive) and -2.2% (active) and -10.9% (active). With `CCN(CC)CCC(CNc1c2ccc([N+](=O)[O-])cc2nc2cc(OC)c(OC)cc12)c1ccccc1` (stereo not given) the growth was 5.7% (active). With `COc1ccc(S(=O)(=O)N2CCOCC2)cc1NC(=O)c1[nH]c(C)c2c1CCCCC2=O` the growth was 104% (inactive) and 65.9% (inactive). In the case of `CC1=C(/C=C/C(C)=C/C=C/C(C)=C/C(=O)O)C(C)(C)CCC1`, the growth was 59.3% (inactive) and 99% (inactive) and 83.8% (inactive). In the case of `CN(C)c1ccc(/C=C(\C#N)c2ccccc2)cc1`, the growth was 25.2% (inactive) and 35.6% (inactive) and 34.9% (inactive). With `NC(=O)NO` the growth was 95.9% (inactive) and 75.1% (inactive). `S=C(S)N1CCCC1` was tested, and the growth was 98.7% (inactive) and 107% (inactive). In the case of `CC1=C(/C=C/C(C)=C/C=C/C(C)=C/C=N/NC(=S)NC(=S)N/N=C/C=C(C)/C=C/C=C(C)/C=C/C2=C(C)CCCC2(C)C)C(C)(C)CCC1`, the growth was -22.2% (active) and -41.2% (active). For `NC(=S)NS(=O)(=O)c1ccc(N)cc1`, the growth was 101% (inactive). With `CCOc1ccc2nc3cc(N)ccc3c(N)c2c1` the growth was 34.9% (inactive) and 25.3% (inactive). In the case of `CNc1cc(-c2cccc(OC(F)(F)F)c2)nc2ccc(N3CCCC3)cc12`, the growth was -38.6% (active) and -30.7% (active) and 2.3% (active). For `OCCN1CCN(CCCN2c3ccccc3Sc3ccc(Cl)cc32)CC1`, the growth was 47.9% (inactive) and 53.3% (inactive). With `O=C(O)CCCCc1ccc([N+](=O)[O-])cc1` the growth was 99.4% (inactive) and 88.5% (inactive). `Cc1cc(O)c(C(C)C)cc1N` was tested, and the growth was 95.2% (inactive) and 103% (inactive). In the case of `CC(=O)c1ccccc1O`, the growth was 88.1% (inactive) and 91.6% (inactive) and 104% (inactive). `CN(C)c1ccc2nc3ccc(N)cc3[n+](-c3ccccc3)c2c1` was tested, and the growth was 23% (inactive) and 0.316% (active). `CCN(CC)CCCC(C)Nc1cnc(C(=O)Nc2cc(F)cc3cccnc23)cn1` (stereo not given) was tested, and the growth was 22% (inactive) and 10.4% (inactive). In the case of `CCCCCCCCCCCCCCCc1cc(O)ccc1N`, the growth was -1.13% (active) and -2.69% (active).

Same assay, conditions: 30 µM
With `CNC(=O)c1cc(Oc2ccc(CC(=O)Nc3cc(C(C)(C)C)nn3C)cc2)ccn1` the growth was 65.6% (inactive). In the case of `CC(C)(C)c1cc(NC(=O)Cc2ccc(-c3cnc4cc(-c5cnn(CCN6CCOCC6)c5)ccc4n3)cc2)no1`, the growth was 10.8% (inactive).

Same assay, conditions: 50 µM
With `CC1(C)OB(c2ccc(Cn3cc(F)c(=O)[nH]c3=O)cc2)OC1(C)C` the growth was 54.7% (inactive).

Same assay, conditions: 100 µM
`O=C(O)c1sccc1O` was tested, and the growth was 17.4% (inactive). For `COc1ccc(Cl)cc1C(=O)NCCc1ccc(S(=O)(=O)NC(=O)NC2CCCCC2)cc1`, the growth was 60.6% (inactive). `CCc1ccccc1-n1c(N)c(C#N)c(-c2ccc(OC)c(OC)c2)c(C#N)c1=O` was tested, and the growth was 111% (inactive).
